# Test results as given in the supplement of paper PMC12669032.
# Unmarked numbers belong to inactive results.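 Rule for the calls: active = AUC reduced over 20% with Padj below 0.05 in at least 2 of 3 replicates; inactive = otherwise.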
# Assays:
# Experiment in all cases: growth AUC relative to DMSO control (median of replicates) (fraction); higher = more growth (less inhibition), active = hit call of the paper
# Conditions in all cases: 20 µM; 24 h
# Akkermansia muciniphila = test system: Akkermansia muciniphila
# Method in brief: (§1)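 Gut bacterial monocultures were grown anaerobically at 37 °C in mGAM, starting at OD600 0.05, with 20 µM compound (1% DMSO) in round-bottom 96-well plates under pierced gas-permeable seals. OD600 was read hourly for 24 h. Area under the growth curve (minimum OD set to 0) was normalised to the plate median of DMSO controls, or to row and column medians on the industrial chemical plate. The value is the median of three biological replicates grown on separate days.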
# Bacteroides caccae = test system: Bacteroides caccae
# Method in brief: as §1
# Bacteroides clarus = test system: Bacteroides clarus
# Method in brief: as §1
# Bacteroides dorei = test system: Bacteroides dorei
# Method in brief: as §1
# Bacteroides stercoris = test system: Bacteroides stercoris
# Method in brief: as §1
# [1] = test system: Bacteroides thetaiotaomicron
# Method in brief: as §1
# Bacteroides uniformis = test system: Bacteroides uniformis
# Method in brief: as §1
# [2] = test system: Bifidobacterium longum subsp. longum
# Method in brief: as §1
# Clostridium difficile = test system: Clostridium difficile
# Method in brief: as §1
# Collinsella aerofaciens = test system: Collinsella aerofaciens
# Method in brief: as §1
# Coprococcus comes = test system: Coprococcus comes
# Method in brief: as §1
# Escherichia coli ED1a = test system: Escherichia coli ED1a
# Method in brief: as §1
# Escherichia coli IAI1 = test system: Escherichia coli IAI1
# Method in brief: as §1
# Eubacterium rectale = test system: Eubacterium rectale
# Method in brief: as §1
# [3] = test system: Fusobacterium nucleatum subsp. animalis
# Method in brief: as §1
# Lactobacillus gasseri = test system: Lactobacillus gasseri
# Method in brief: as §1
# Lactobacillus paracasei = test system: Lactobacillus paracasei
# Method in brief: as §1
# Odoribacter splanchnicus = test system: Odoribacter splanchnicus
# Method in brief: as §1
# [4] = test system: Parabacteroides distasonis
# Method in brief: as §1
# Parabacteroides merdae = test system: Parabacteroides merdae
# Method in brief: as §1
SMILES,growth AUC (Akkermansia muciniphila),growth AUC (Bacteroides caccae),growth AUC (Bacteroides clarus),growth AUC (Bacteroides dorei),growth AUC (Bacteroides stercoris),growth AUC [1],growth AUC (Bacteroides uniformis),growth AUC [2],growth AUC (Clostridium difficile),growth AUC (Collinsella aerofaciens),growth AUC (Coprococcus comes),growth AUC (Escherichia coli ED1a),growth AUC (Escherichia coli IAI1),growth AUC (Eubacterium rectale),growth AUC [3],growth AUC (Lactobacillus gasseri),growth AUC (Lactobacillus paracasei),growth AUC (Odoribacter splanchnicus),growth AUC [4],growth AUC (Parabacteroides merdae)
CCCN(CCOc1c(Cl)cc(Cl)cc1Cl)C(=O)NC=O,1.04,0.938,0.948,0.947,1.07,0.94,0.957,0.968,1.01,0.995,0.965,1.04,0.993,1.02,1.01,1.09,0.9,0.956,0.925,0.991
COC(=O)c1c(Cl)ccc(Cl)c1OC,1.02,1,1.01,1.04,0.942,1.02,1,1.04,1.04,1.04,1.04,1.04,1.03,0.969,0.968,0.979,0.921,1.04,1.05,1.01
Br[C@@H]1CC[C@@H](Br)[C@@H](Br)CC[C@@H](Br)[C@@H](Br)CC[C@H]1Br,1.01,0.983,0.795 (active),0.924,0.573 (active),0.967,0.928,0.779 (active),1.01,0.796 (active),0.934,0.897,0.979,1,1.01,0.947,0.996,0.983,0.682 (active),0.931
CCOC(=O)Cn1c(=O)sc2cccc(Cl)c21,0.779,0.987,0.979,0.97,1,0.999,0.957,1.04,0.997,0.936,0.959,1.01,0.957,0.996,0.994,1.04,0.993,0.979,1.07,0.98
CC(C)NS(=O)(=O)NC(=O)c1cc(NC(N)=O)c(F)cc1Cl,1.06,1,0.988,0.959,0.991,0.808,1.02,1.02,1.06,0.981,0.928,1.01,0.971,1.01,1,0.907,1.1,0.976,1.02,0.98
CCCC(C)(C)C(=O)Nc1ccc(Cl)cc1,0.942,1,1.01,1.02,1.01,0.946,0.955,0.98,0.999,1.02,0.978,0.973,1.01,0.958,0.938,1.1,0.989,0.958,0.928,0.949
O=S(Cc1ccc(Cl)cc1)c1ccc(Cl)cc1 (stereo not given),0.934,0.961,0.978,0.986,0.964,0.946,0.983,1.05,0.977,0.972,1,0.986,0.981,1.09,0.94,0.899,1.24,1.01,0.947,1
CCOC(=O)c1nc(C(Cl)(Cl)Cl)n(-c2ccc(Cl)cc2Cl)n1,0.908,1,1,0.99,0.861,0.966,0.968,0.983,0.983,0.952,0.946,1,1.01,0.961,0.995,1.02,1,1,0.899,0.965
CC(Oc1ccc(Cl)cc1Cl)C(=O)NC(C)(C#N)C(C)C (stereo not given),1.27,0.944,1,0.999,0.99,0.964,0.92,1.02,0.935,0.977,1.02,0.989,1.01,1.13,0.972,0.803,0.997,0.838,0.65 (active),0.981
